Measured values taken from PubChem BioAssay AID1159580 (chemical genetic matrix, 2015).
About 2,000 (36%) of roughly 5,500 compounds were called active. Another 18% or so got no clear call; they are omitted. No stated cut-off is given here; in the data, active means normalized growth mostly below about 0.91 (no sharp cut-off); inconclusive means no clear call, values can overlap the other calls; inactive means mostly above about 0.92. The list shows a part of the results.

Assay: chemical genetic growth profiling, strain panel (AID 1159580);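 further: tested at 20 µM; growth read once vehicle control cultures reached saturation at 30 °C; 1 = growth at the plate median or of vehicle wells; lower values mean less growth of the strain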
Settings: growth OD

Measured: normalized growth

Oc1cc(O)c2c(c1)O[C@H](c1cc(O)c(O)c(O)c1)[C@H](O)C2
inactive: S. cerevisiae deletion strains, locus YJR043C, strain POL32, active compounds read low 1.05 | S. cerevisiae deletion strains, locus YJR066W, strain TOR1, active compounds read low 0.918 | S. cerevisiae deletion strains, locus YKL009W, strain mrt4, active compounds read low 0.976 | S. cerevisiae deletion strains, locus YKL068W, active compounds read low 1 | S. cerevisiae deletion strains, locus YKL085W, strain MDH1 (second series), active compounds read low 1 | S. cerevisiae deletion strains, locus YKL085W, strain MDH1, active compounds read low 1 | S. cerevisiae deletion strains, locus YKL160W, strain elf1, active compounds read low 1.01 | S. cerevisiae deletion strains, locus YKR001C, strain vps1, active compounds read low 0.973 | S. cerevisiae deletion strains, locus YKR026C, strain gcn3, active compounds read low 1.02 | S. cerevisiae deletion strains, locus YKR091W, strain srl3, active compounds read low 1.02 | S. cerevisiae deletion strains, locus YLL001W, strain dnm1, active compounds read low 1.03 | S. cerevisiae deletion strains, locus YLL026W, active compounds read low 1.02 | S. cerevisiae deletion strains, locus YLL041C, strain sdh2, active compounds read low 1.02 | S. cerevisiae deletion strains, locus YLR027C, strain aat2, active compounds read low 1 | S. cerevisiae deletion strains, locus YLR039C, strain RIC1, active compounds read low 1.05 | S. cerevisiae deletion strains, locus YLR058C, strain SHM2, active compounds read low 0.98 | S. cerevisiae deletion strains, locus YLR102C, strain apc9, active compounds read low 0.976 | S. cerevisiae deletion strains, locus YLR113W, strain HOG1, active compounds read low 0.977 | S. cerevisiae deletion strains, locus YLR221C, strain rsa3, active compounds read low 1.01 | S. cerevisiae deletion strains, locus YLR258W, strain gsy2, active compounds read low 1.01 | S. cerevisiae deletion strains, locus YLR262C, strain YPT6 (second series), active compounds read low 1.03 | S. cerevisiae deletion strains, locus YLR262C, strain YPT6, active compounds read low 1.06 | S. cerevisiae deletion strains, locus YLR268W, strain sec22, active compounds read low 0.98 | S. cerevisiae deletion strains, locus YLR320W, strain mms22, active compounds read low 1.04 | S. cerevisiae deletion strains, locus YLR330W, strain CHS5, active compounds read low 1.01 | S. cerevisiae deletion strains, locus YLR342W, strain FKS1 (second series), active compounds read low 0.996 | S. cerevisiae deletion strains, locus YLR342W, strain FKS1, active compounds read low 1.01 | S. cerevisiae deletion strains, locus YLR357W, strain rsc2, active compounds read low 0.986 | S. cerevisiae deletion strains, locus YLR370C, strain arc18, active compounds read low 1.01 | S. cerevisiae deletion strains, locus YLR371W, strain rom2, active compounds read low 0.981 | S. cerevisiae deletion strains, locus YLR384C, strain iki3, active compounds read low 1.03 | S. cerevisiae deletion strains, locus YLR418C, strain cdc73, active compounds read low 1.01 | S. cerevisiae deletion strains, locus YML016C, strain PPZ1, active compounds read low 0.981 | S. cerevisiae deletion strains, locus YML032C, strain rad52, active compounds read low 1.03 | S. cerevisiae deletion strains, locus YML120C, strain ndi1, active compounds read low 1.04 | S. cerevisiae deletion strains, locus YML124C, strain tub3, active compounds read low 0.999 | S. cerevisiae deletion strains, locus YMR058W, strain fet3, active compounds read low 0.945 | S. cerevisiae deletion strains, locus YMR078C, strain ctf18, active compounds read low 1 | S. cerevisiae deletion strains, locus YMR125W, strain sto1, active compounds read low 1.02 | S. cerevisiae deletion strains, locus YMR129W, active compounds read low 1.02 | S. cerevisiae deletion strains, locus YMR205C, strain PFK2, active compounds read low 1.06 | S. cerevisiae deletion strains, locus YMR223W, strain ubp8, active compounds read low 0.991 | S. cerevisiae deletion strains, locus YMR231W, strain pep5, active compounds read low 0.987 | S. cerevisiae deletion strains, locus YMR307W, strain GAS1, active compounds read low 1.07 | S. cerevisiae deletion strains, locus YNL067W, strain RPL9B, active compounds read low 0.984 | S. cerevisiae deletion strains, locus YNL071W, strain lat1, active compounds read low 1.03 | S. cerevisiae deletion strains, locus YNL153C, strain GIM3, active compounds read low 0.957 | S. cerevisiae deletion strains, locus YNL183C, strain NPR1, active compounds read low 0.951 | S. cerevisiae deletion strains, locus YNL209W, strain ssb2, active compounds read low 1 | S. cerevisiae deletion strains, locus YNL233W, strain BNI4, active compounds read low 0.987 | S. cerevisiae deletion strains, locus YNL248C, strain rpa49, active compounds read low 1.03 | S. cerevisiae deletion strains, locus YNL250W, strain rad50, active compounds read low 0.986 | S. cerevisiae deletion strains, locus YNL271C, strain bni1, active compounds read low 0.988 | S. cerevisiae deletion strains, locus YNL298W, strain CLA4, active compounds read low 0.969 | S. cerevisiae deletion strains, locus YNL307C, strain MCK1, active compounds read low 0.981 | S. cerevisiae deletion strains, locus YNL322C, strain KRE1 (second series), active compounds read low 1.02 | S. cerevisiae deletion strains, locus YNR049C, strain mso1, active compounds read low 1.02 | S. cerevisiae deletion strains, locus YNR052C, strain pop2, active compounds read low 0.994 | S. cerevisiae deletion strains, locus YOL012C, strain htz1 1.18 | S. cerevisiae deletion strains, locus YOL147C, strain pex11, active compounds read low 0.988 | S. cerevisiae deletion strains, locus YOR001W, strain rrp6, active compounds read low 1.03 | S. cerevisiae deletion strains, locus YOR061W, strain CKA2, active compounds read low 0.99 | S. cerevisiae deletion strains, locus YOR069W, strain VPS5, active compounds read low 0.99 | S. cerevisiae deletion strains, locus YOR070C, strain gyp1, active compounds read low 1 | S. cerevisiae deletion strains, locus YOR080W, strain dia2, active compounds read low 1.02 | S. cerevisiae deletion strains, locus YOR083W, strain WHI5, active compounds read low 1.01 | S. cerevisiae deletion strains, locus YOR106W, strain vam3, active compounds read low 0.999 | S. cerevisiae deletion strains, locus YOR136W, strain idh2, active compounds read low 0.976 | S. cerevisiae deletion strains, locus YOR144C, strain elg1, active compounds read low 1 | S. cerevisiae deletion strains, locus YOR184W, strain ser1, active compounds read low 1.02 | S. cerevisiae deletion strains, locus YOR231W, strain MKK1, active compounds read low 0.983 | S. cerevisiae deletion strains, locus YOR265W, strain rbl2, active compounds read low 1.02 | S. cerevisiae deletion strains, locus YOR270C, strain vph1, active compounds read low 1.1 | S. cerevisiae deletion strains, locus YOR290C, strain snf2, active compounds read low 1.02 | S. cerevisiae deletion strains, locus YOR316C, strain cot1, active compounds read low 0.98 | S. cerevisiae deletion strains, locus YPL051W, strain arl3, active compounds read low 1 | S. cerevisiae deletion strains, locus YPL055C, strain LGE1, active compounds read low 1.01 | S. cerevisiae deletion strains, locus YPL078C, strain atp4, active compounds read low 1.05 | S. cerevisiae deletion strains, locus YPL106C, strain sse1, active compounds read low 0.99 | S. cerevisiae deletion strains, locus YPL240C, strain hsp82, active compounds read low 1.02 | S. cerevisiae deletion strains, locus YPL256C, strain CLN2, active compounds read low 0.983 | S. cerevisiae deletion strains, locus YPR119W, strain clb2, active compounds read low 0.992 | S. cerevisiae deletion strains, locus YPR141C, strain kar3, active compounds read low 0.978 | S. cerevisiae deletion strains, locus YPR163C, strain tif3, active compounds read low 0.988 | S. cerevisiae deletion strains, locus YPR167C, strain met16, active compounds read low 1 | S. cerevisiae deletion strains, strain wtn01, active compounds read low 0.975 | S. cerevisiae strains, strain wild type, active compounds read low 1
